From PubChem BioAssay (NCATS) come the findings set out here.

Inconclusive results are not listed. Where a call stands in place of a potency, no number is given. A number with no mark means an inactive call. The source made the active and inactive calls. Calls come from the whole dose curve; as a rule, active = well fitted cell-killing curve with a large enough effect; inconclusive = small, poorly fitted or top-dose-only effect, or effect the other way; inactive = flat fitted curve, though single readings scatter. Where a SMILES comes first, the peptide text is derived from it. [ ]: non-standard residue; d: D form. ξ: configuration not given here. ξPhe(βξ-Me) = CC(c1ccccc1)C(N)C(=O)O; GABA = NCCCC(=O)O
Potency is the fitted concentration of half-maximal effect.

The subject of the assay is Tov112D. The experiment in a line: Primary qHTS to identify gynecologic anti-cancer compounds using libraries of approved drugs and bioactive compounds (AID 1345084). Note: nearly all actives have a fitted effect of over 55% in size. The note with it: Gynecologic cancer cell panel viability, ATPlite luminescence, 48 h; series mostly up to 57.5 µM. In a few lines: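 Cells, 1,000 per well, were allowed to settle for 16 h at 37 C before compound addition. Five concentrations were tested for 48 h, and viability was read by ATPlite luminescence after 15 min at room temperature.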
For orientation: qHTS replaces the single test concentration by a dilution series.
Take `COC(=O)C1C(CC(C)=O)C=CC(O)C12Oc1cc(C)cc(O)c1C2=O` (stereo not drawn): the Potency result is “inactive”. With `CC1(C)CCC[C@@]2(C)[C@H]1[C@H](O)C=C1COC(=O)[C@@]12O`, the Potency entry is “inactive”. Still for that read-out and setting: under `O=C(O)Cc1nn(Cc2nc3cc(C(F)(F)F)ccc3s2)c(=O)c2nccnc12` stands “inactive”; under `CC1CCC2(C(=O)OC3OC(CO)C(O)C(O)C3O)CCC3(C(=O)O)C(=CCC4C5(C)CCC(OC6OC(C)C(O)C(O)C6O)C(C)(C)C5CCC43C)C2C1C` (stereo not drawn), “inactive”; under `CC(CO[C@@H]1O[C@H](COC(=O)/C=C/c2ccc(O)c(O)c2)[C@@H](O)[C@H](O)[C@H]1O)C1(O)COC(=O)C1` (stereo partly drawn), “inactive”. Same read-out and setting: the result for `CCCCN(CCCC)C(=O)CN1C[C@H](c2ccc3c(c2)OCO3)[C@@H](C(=O)O)[C@@H]1c1ccc(OC)cc1` reads “inactive”; that for `CC(C)C(=O)O[C@@H]1[C@@H](O)[C@@H](O[C@H]2O[C@H](CO)[C@@H](O)[C@H](O)[C@H]2O)O[C@H](CO)[C@H]1O`, “inactive”. On the same count and under the same terms, the result for `CC1(C)CC[C@]2(C(=O)O)CC[C@]3(C)C(=CCC4[C@@]5(C)CCC(O[C@@H]6OC[C@H](O)[C@H](O)[C@H]6O[C@@H]6O[C@H](CO)[C@@H](O)[C@H](O)[C@H]6O)[C@@](C)(CO)C5CC[C@]43C)[C@@H]2C1` (stereo partly drawn) reads “inactive”; that for `CCc1c(CC(N)=O)c2cc(OCCCP(=O)(O)O)ccc2n1Cc1ccccc1`, “inactive”; that for `COc1ccc(C[C@H](N)C(=O)N[C@H]2[C@@H](O)[C@H](n3cnc4c(N(C)C)ncnc43)O[C@@H]2CO)cc1`, 2 µM (active).

In the case of `COC(=O)C1=CO[C@@H](O[C@@H]2O[C@H](CO)[C@@H](O)[C@H](O)[C@H]2O)[C@@H]2[C@@H](C(=O)OC)[C@@H](O)C(O)[C@H]12` (stereo partly drawn), the Potency entry was “inactive”. In the case of `CC(C)CC1NC(=O)C(C(C)c2ccccc2)NC(=O)C(C(C)C)NC(=O)C(C)NC(=O)CCCNC(=O)C(Cc2c[nH]c3ccccc23)NC(=O)C(C)NC1=O` (stereo not drawn) (cyclo([GABA]AV[ξPhe(βξ-Me)]LAW); configuration not given here), the Potency entry is “inactive”. The same measure, in the same setting: the result for `C=C1CCC2C(C)(C)C(O)CCC2(C)C1CCC(C)CCOC(=O)CCC(=O)O` (stereo not drawn) reads “inactive”. Consider `COc1cc(C)c(C(=O)O[C@H]2[C@@H](O)[C@H](n3ccc(=O)[nH]c3=O)O[C@@H]2CO)c(OC)c1`, for which the Potency result was “inactive”. `COC(=O)C1=COC(O[C@@H]2O[C@H](CO)[C@@H](O)[C@H](O)[C@H]2O)/C(=C\COC(=O)c2ccc(OC3OC(CO)C(O)C(O)C3O)c(OC)c2)C1CC(=O)OCCc1ccc(O)cc1` (stereo partly drawn): the activity change, negative = cytotoxicity was 6.58% [at 11.6 µM].

On to `COc1cc(CC(COC2OC(CO)C(O)C(O)C2O)c2cc(/C=C/CO)cc(OC)c2O)ccc1O` (stereo not drawn), for which the Potency result was “inactive”. For `CC1(C)C[C@H]2C3=CCC4[C@@]5(C)CC[C@H](O[C@H]6O[C@H](C(=O)O)[C@@H](O)[C@H](O)[C@H]6O[C@H]6O[C@H](CO)[C@@H](O)[C@H](O)[C@H]6O[C@@H]6O[C@H](CO)[C@@H](O)[C@H](O)[C@H]6O)[C@](C)(CO)C5CC[C@@]4(C)[C@]3(C)CC[C@@]2(C)[C@H](O[C@@H]2OC[C@H](O)[C@H](OC3O[C@H](CO)[C@@H](O)[C@H](O)[C@H]3O)[C@H]2O)[C@@H]1O` (stereo partly drawn), the activity change, negative = cytotoxicity is -3.08% [at 6.55 µM]. For the compound `O=C1N(CC2CCCCN2)CCN1c1ccccc1` (stereo not drawn), the Potency result is “inactive”. For `CCCOc1ccn2c(C(C)=O)cc(-c3ccccc3S(C)(=O)=O)c2c1`, the Potency entry is “inactive”.

`COc1cc(/C=C/C(=O)O[C@H]2[C@H](O)[C@@H](CO)O[C@@]2(CO)O[C@H]2O[C@H](COC(=O)c3ccc(O)cc3)[C@@H](O)[C@H](O)[C@H]2O)cc(OC)c1OC`: the Potency entry was “inactive”. Still for that read-out and setting: the result for `OC[C@H]1O[C@@H](n2cnc3c2NC=NC[C@H]3O)C[C@@H]1O` reads “inactive”; that for `CNc1nc(Nc2cnn([C@H]3CCN(C4COC4)C[C@@H]3F)c2Cl)ncc1C(F)(F)F`, “inactive”; that for `CCCCS(=O)(=O)Nc1ncnc(OCCOc2ncc(Br)cn2)c1-c1ccc(Br)cc1`, “inactive”. Still for that read-out and setting: under `CC/C=C/CC1=C(CCCCCCCC(=O)O)CCC1=O` stands “inactive”; under `C[C@@H]1O[C@@H](OC[C@H]2O[C@@H](OCCc3ccccc3)[C@H](O)[C@@H](O)[C@@H]2O)[C@H](O)[C@H](O)[C@H]1O`, “inactive”; under `C=C[C@](C)(CC/C=C(\C)C(=O)O)O[C@@H]1OC[C@H](O)[C@H](O)[C@H]1O`, “inactive”. Regarding `FC(F)(F)c1cc(C(F)(F)F)c2ccc3nc(-c4nnco4)cn3c2n1`, the Potency result was “inactive”. In the case of `C[C@@H]1O[C@@H](OC[C@H]2O[C@@H](OCC3CCC4CC3C4(C)C)[C@H](O)[C@@H](O)[C@@H]2O)[C@H](O)[C@H](O)[C@H]1O` (stereo partly drawn), the Potency entry was “inactive”.

In the case of `O=C1[C@H](O[C@@H]2O[C@H](CO)[C@@H](O)[C@H](O)[C@H]2O)Oc2ccccc2N1O`, the Potency entry is “inactive”.

`C[C@@H]1O[C@@H](O[C@H]2[C@H](OC(=O)[C@]34CCC(C)(C)C[C@H]3C3=CCC5[C@@]6(C)C[C@H](O)[C@H](O[C@@H]7O[C@H](CO[C@@H]8OC[C@H](O)[C@H](O)[C@H]8O)[C@@H](O)[C@H](O)[C@H]7O)C(C)(C)C6CC[C@@]5(C)[C@]3(C)C[C@H]4O)OC[C@@H](O)[C@@H]2O)[C@H](O)[C@H](O[C@@H]2OC[C@](O)(CO)[C@H]2O)[C@H]1O[C@@H]1OC[C@H](O)[C@H](O[C@@H]2OC[C@@H](O)[C@H](O)[C@H]2O)[C@H]1O` (stereo partly drawn): the activity change, negative = cytotoxicity was 5.07% [at 6.55 µM]. Consider `COC(=O)C1C(c2ccc(O)cc2)C(C(=O)OC)C1c1ccc(O)cc1` (stereo not drawn), for which the Potency entry was “inactive”. The same measure, in the same setting: under `CCN[C@@H]1C[C@H](N)[C@@H](O[C@H]2OC(CN)=CC[C@H]2N)[C@H](O)[C@H]1O[C@H]1OC[C@](C)(O)[C@H](NC)[C@H]1O` stands “inactive”; under `CCOC(=O)[C@H]1O[C@@H]1C(=O)N[C@@H](CC(C)C)C(=O)NCCC(C)C`, “inactive”; under `CC(=O)N1c2ccccc2C2(O)CC3C(=O)NC(CC(C)C)C(=O)N3C12` (stereo not drawn), “inactive”.

Take `CC(C)=CCC/C(C)=C/CC/C(C)=C/CC[C@]1(C)CCc2cc(O)cc(C)c2O1`: the Potency entry was “inactive”. The same measure, in the same setting: the result for `O=C(c1ccc(NS(=O)(=O)c2cccc3cccnc23)cc1)N1CCN(CC2CC2)CC1` reads “inactive”. As to `COc1cc(N2CCC(O)CC2)ccc1Nc1cc(Nc2ccccc2S(=O)(=O)C(C)C)c2cc[nH]c2n1`, the Potency result is “inactive”.

With `C[C@@H]1O[C@@H](O[C@H]2[C@H](OC(=O)[C@]34CCC(C)(C)C[C@H]3C3=CCC5[C@@]6(C)C[C@H](O)[C@H](O[C@@H]7O[C@H](CO)[C@@H](O[C@@H]8O[C@H](CO)[C@@H](O)[C@H](O)[C@H]8O)[C@H](O)[C@H]7O)[C@@](C)(CO)C6[C@H](O)C[C@@]5(C)[C@]3(C)C[C@H]4O)OC[C@H](O)[C@@H]2O)[C@H](O)[C@H](O)[C@H]1O[C@@H]1OC[C@@H](O)[C@H](O[C@@H]2OC[C@](O)(CO)[C@H]2O)[C@H]1O` (stereo partly drawn), the activity change, negative = cytotoxicity is 2.65% [at 6.55 µM].
